In PubChem BioAssay AID488899 (Broad Institute, 2010):
Hit rate of the full screen: of about 330,000 compounds, about 2,800 (0.85%) were called active. The list comes from a sample in which actives are over-represented; it also holds similar structures and randomly drawn compounds. Unmarked numbers belong to inactive results.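 Rule for the calls: active = mean inhibition across replicates of 60% or more, whatever share of single replicates reaches that level; inconclusive = some that reach 60%, reason not given; inactive = mean inhibition across replicates below 60%.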

Experiment: MITF transcriptional activity suppression – cell-based, SK-MEL-5, single point, luciferase, primary screen (AID 488899)
Details: SK-MEL-5 TRPM1 promoter luciferase, 24 h; at 12.5 µM; active compounds read high

| SMILES | inhibition |
| --- | --- |
| CC(NC(=O)c1ccccc1)C(=O)Nc1ccccc1 (centres undefined) | -6.34% |
| O=C(COC(=O)c1ccc([N+](=O)[O-])cc1Cl)NC(=O)c1ccccc1 | -3.45% |
| CC(C)(C)NC(=O)COc1ccc(CNc2ccc3[nH]c(=O)[nH]c3c2)cc1 | 0.891% |
| O=C(CSc1n[nH]c(-c2cccs2)n1)N1CCCCC1 | -12.1% |
| CCOc1cc(N2CCOCC2)c(OCC)cc1NC(=O)COc1cccc(Cl)c1 | 0.482% |
| CCN(CC)S(=O)(=O)c1ccc(N2CCOCC2)c(NC(=O)c2ccc(=O)n(C)n2)c1 | 2.54% |
| Cc1ccc(-c2nn(C(C)(C)C)c3ncnc(N)c23)cc1 | 3.91% |
| O=C1NC(c2ccc(-c3ccccc3[N+](=O)[O-])o2)C(C(=O)c2ccc(Cl)cc2)C(O)(C(F)(F)F)N1 (centres undefined) | 12.2% |
| CC(C)(C)OC(=O)C[C@H]1C/C=C\C[C@@H](CC(=O)N[C@H](CO)Cc2ccccc2)C(=O)NC[C@@H](c2ccccc2)OC1=O | 4.03% |
| CCOc1ccc(NC(=O)CSc2nc3ccccc3c(=O)n2Cc2cccs2)cc1 | 9.83% |
| CC(C)(C)c1cc(C(=O)N/N=C/c2ccc([N+](=O)[O-])s2)n[nH]1 | 85.1% (active) |
| CC(C)OC(=O)c1ccc(NCc2cc(O)ccc2O)cc1Cl | 5.02% |
| CCOC(=O)CN/C=C(\C#N)c1ccc(F)cc1 | 19.8% |
| CCCCOc1ccc(C(=O)N/C(=C/C=C/c2ccccc2)C(=O)N2CCOCC2)cc1 | 0.224% |
| CCn1c(CC(=O)Nc2ccc(C)cc2)nnc1SCC(=O)Nc1nc(C)cs1 | 6.57% |
| Cc1cc(C)c2nc3nc(C)cc(C)c3c(N)c2c1 | 69% (active) |
| COc1ccc(OC)c(-c2c(=O)n(OCc3ccccc3Br)c3ccccc3[n+]2[O-])c1 | 15.9% |
| Cc1n[nH]c(=O)c2c1nnn2Cc1ccc(F)cc1 | 0.048% |
| CN(C)S(=O)(=O)Oc1ccccc1C(=O)Nc1ccccc1Cl | -7.26% |
| COc1ccc(C(=O)NC(Cc2ccc(OC(=O)c3ccc(OC)cc3)cc2)C(=O)O)cc1 (centres undefined) | 3.82% |
| CC(=O)NCCNC(=O)c1cc(-c2cccc3ccccc23)nc2ccccc12 | 9.13% |
| CCc1ccc(CNC(=O)C2CCN(c3nnc(C)c4c(C)n(-c5ccc(C)cc5)nc34)CC2)cc1 | 96.1% (active) |
| NS(=O)(=O)c1ccccc1NC(=O)c1c(O)c2ccccc2[nH]c1=O | -57.1% |
| Cc1nnc(NC(=O)c2ccc3nccnc3c2)s1 | -45.1% |
| Fc1ccccc1/C=N/Nc1cc(N2CCCCC2)ncn1 | -35% |
| COc1cc2c(cc1OC)C(C)N(S(=O)(=O)c1cnc(Cl)c(Cl)c1)CC2 (centres undefined) | 76% (active) |
| CCC1SC(CC)C(=O)N(CC(=O)NC2CCCCC2)C1=O (centres undefined) | 13.1% |

| SMILES | inhibition |
| --- | --- |
| CCc1cc(-c2nnc(SCC(=O)NC3CC3)n2C)cs1 | -9% |
| CN(CC(=O)NCCc1ccc(F)cc1)CC(=O)Nc1ccc(F)c(F)c1F | 19.3% |
| COc1ccc2c(c1OC)C(=O)OC2Nc1nc(-c2ccccc2)cs1 (centres undefined) | 68.6% (active) |
| Cc1ccc(CNC(=O)c2ccc(CS(=O)Cc3cccc(Cl)c3)o2)cc1 (centres undefined) | 2.54% |
| O=C1CC(N2CCN(C(c3ccccc3)c3ccccc3)CC2)C(=O)N1 (centres undefined) | -6.57% |
| CCCOc1ccc(C(=O)C(CCC(CNCC)C(=O)c2ccc(OCCC)cc2)CNCC)cc1 (centres undefined) | 102% (active) |
| COC(=O)C(C)Oc1ccc2c(c1)O/C(=C\c1cccc(Br)c1)C2=O (centres undefined) | -3.21% |
| O=C(Cn1ccc2cc(S(=O)(=O)N3CCCC3)ccc21)NCc1ccccc1 | -7.14% |
| CCOC(=O)N1CCN(c2c(NCCCN3CCCC(C)C3)c(=O)c2=O)CC1 (centres undefined) | -5.22% |
| N#CC1=C(N)Oc2cc(N)ccc2C1c1ccccc1 (centres undefined) | 23.5% |
| Cc1ccsc1C(=O)OCC(=O)c1cc(C)n(CC2CCCO2)c1C (centres undefined) | 68% (active) |
| CN(CCc1ccccn1)C(=O)CCC1CCCN(Cc2ccccc2OC(F)F)C1 (centres undefined) | -12.8% |
| COc1ccc2sc(-c3ccc(N(C)C)cc3)c(-c3ccc4cc[nH]c4c3)c2c1 | -103% |
| COc1ccc(C(=O)/C=C/Nc2ccccn2)cc1 | 67.5% (active) |
| Clc1ccc(C[n+]2cc(-c3ccc(Cl)cc3)n3c2CCC3)cc1 | 47.5% |
| NC(=O)C1(N2CCCCC2)CCN(C(=O)c2ccc(C#Cc3ccccc3)o2)CC1 | 10.7% |
| Cc1ccc(NC(=O)c2cccc(S(=O)(=O)N3CCCc4ccccc43)c2)nc1 | 23.9% |
| CC(=O)c1ccc(S(=O)(=O)N2CCN(C(=O)/C=C/c3ccc4ccccc4n3)CC2)cc1 | 72.5% (active) |
| Nc1c(Cl)cc(S(N)(=O)=O)cc1S(N)(=O)=O | -2.87% |
| CC(C)(CCl)C(=O)Nc1ccc(Sc2ccc(F)cc2)cc1 | -9.91% |
| O=c1oc(/C=C/c2ccccc2)nc2ccccc12 | -14.4% |
| CCCc1ccc(OCc2ccc(C(=O)N/N=C/c3cccc([N+](=O)[O-])c3)o2)c(OC)c1 | 69.2% (active) |
| C=CCc1cccc2cc(C(=O)NC3CCCC3)c(=O)oc12 | -16% |
| O=C(Cn1cnc2ccccc2c1=O)NCC1COc2ccccc2O1 (centres undefined) | -4.59% |
| Cc1ccc(C(=O)Nc2ccc(NC(=O)c3cccs3)cc2)c(C)c1 | -4.59% |
| CC(Oc1ccc(-c2ccccc2)c(F)c1)c1ccn(S(=O)(=O)c2cccc3ccccc23)n1 (centres undefined) | -2.2% |
| Cc1cccc(-n2ncc(Cl)c(Cl)c2=O)c1 | 72.1% (active) |
